# Source: article PMC12529666, “Dysregulation of AGO2-miRNA dynamics underlies the AGO2-associated Lessel–Kreienkamp syndrome”
# Legend:
# Assay in all cases: RNA Bind-n-Seq (nitrocellulose filter binding and sequencing); miR-122 guide loaded in AGO2; 60 min incubation; 30 mM Tris pH 8.0, 100 mM potassium acetate, 2 mM magnesium acetate, 0.5 mM TCEP, 0.005% NP-40, 0.01 mg/ml yeast tRNA; 3 nM AGO2-miR-122, 100 nM RNA library; 60; high values mean tight binding
# Conditions in all cases: protein: recombinant; tags: His6 (N-terminal, pFastBac HTA)
# [1] = target: AGO2 WT (phosphosite mutant background) (Homo sapiens, UniProt Q9UKV8 1-859, S387D;S824A;S828D;S831D;S834A)
# Procedure, shortened: (§1)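 Fold enrichment is each target's read fraction divided by its read fraction in the input library. Sf9 insect cells expressed His-tagged AGO2 from baculovirus; the protein was loaded with a synthetic guide RNA and purified by Ni-NTA and a biotinylated capture oligo. The bound RNA was extracted, reverse-transcribed, barcode-amplified and sequenced on Illumina.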
# AGO2 L192P = AGO2 L192P (Homo sapiens, UniProt Q9UKV8 1-859, L192P;S387D;S824A;S828D;S831D;S834A)
# Procedure, shortened: as §1
# AGO2 A367P = AGO2 A367P (Homo sapiens, UniProt Q9UKV8 1-859, A367P;S387D;S824A;S828D;S831D;S834A)
# Procedure, shortened: as §1
# AGO2 T357M = AGO2 T357M (Homo sapiens, UniProt Q9UKV8 1-859, T357M;S387D;S824A;S828D;S831D;S834A)
# Procedure, shortened: as §1
# AGO2 F182del = AGO2 F182del (Homo sapiens, UniProt Q9UKV8 1-859, S387D;S824A;S828D;S831D;S834A;del182-182)
# Procedure, shortened: as §1
# AGO2 L192P, sequence (Q9UKV8 whole entry L192P/S387D/S824A/S828D/S831D/S834A): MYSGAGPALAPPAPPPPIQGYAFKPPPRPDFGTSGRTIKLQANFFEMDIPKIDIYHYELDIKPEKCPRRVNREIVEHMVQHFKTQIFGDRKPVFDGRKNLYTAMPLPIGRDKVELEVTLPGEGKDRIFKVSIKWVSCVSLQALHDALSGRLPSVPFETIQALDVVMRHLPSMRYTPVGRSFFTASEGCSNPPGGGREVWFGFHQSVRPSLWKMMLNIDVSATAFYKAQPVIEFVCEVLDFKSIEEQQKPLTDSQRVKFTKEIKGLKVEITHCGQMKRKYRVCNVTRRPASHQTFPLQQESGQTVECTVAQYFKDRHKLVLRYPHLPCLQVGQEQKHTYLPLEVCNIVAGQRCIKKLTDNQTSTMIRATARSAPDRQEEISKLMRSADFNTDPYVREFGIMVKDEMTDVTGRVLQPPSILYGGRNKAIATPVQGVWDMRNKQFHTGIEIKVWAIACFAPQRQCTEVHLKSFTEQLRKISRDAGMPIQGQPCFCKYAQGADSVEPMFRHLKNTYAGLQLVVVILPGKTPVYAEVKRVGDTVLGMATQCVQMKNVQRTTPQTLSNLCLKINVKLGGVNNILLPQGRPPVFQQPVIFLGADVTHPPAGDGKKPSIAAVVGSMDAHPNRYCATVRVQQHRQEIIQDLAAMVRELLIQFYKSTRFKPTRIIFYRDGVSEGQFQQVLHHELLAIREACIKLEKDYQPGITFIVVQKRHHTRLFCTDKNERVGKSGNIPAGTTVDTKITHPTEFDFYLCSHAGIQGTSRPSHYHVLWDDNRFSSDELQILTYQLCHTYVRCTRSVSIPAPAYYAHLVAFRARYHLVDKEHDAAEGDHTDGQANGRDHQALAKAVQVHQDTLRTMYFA
# AGO2 A367P, sequence (Q9UKV8 whole entry A367P/S387D/S824A/S828D/S831D/S834A): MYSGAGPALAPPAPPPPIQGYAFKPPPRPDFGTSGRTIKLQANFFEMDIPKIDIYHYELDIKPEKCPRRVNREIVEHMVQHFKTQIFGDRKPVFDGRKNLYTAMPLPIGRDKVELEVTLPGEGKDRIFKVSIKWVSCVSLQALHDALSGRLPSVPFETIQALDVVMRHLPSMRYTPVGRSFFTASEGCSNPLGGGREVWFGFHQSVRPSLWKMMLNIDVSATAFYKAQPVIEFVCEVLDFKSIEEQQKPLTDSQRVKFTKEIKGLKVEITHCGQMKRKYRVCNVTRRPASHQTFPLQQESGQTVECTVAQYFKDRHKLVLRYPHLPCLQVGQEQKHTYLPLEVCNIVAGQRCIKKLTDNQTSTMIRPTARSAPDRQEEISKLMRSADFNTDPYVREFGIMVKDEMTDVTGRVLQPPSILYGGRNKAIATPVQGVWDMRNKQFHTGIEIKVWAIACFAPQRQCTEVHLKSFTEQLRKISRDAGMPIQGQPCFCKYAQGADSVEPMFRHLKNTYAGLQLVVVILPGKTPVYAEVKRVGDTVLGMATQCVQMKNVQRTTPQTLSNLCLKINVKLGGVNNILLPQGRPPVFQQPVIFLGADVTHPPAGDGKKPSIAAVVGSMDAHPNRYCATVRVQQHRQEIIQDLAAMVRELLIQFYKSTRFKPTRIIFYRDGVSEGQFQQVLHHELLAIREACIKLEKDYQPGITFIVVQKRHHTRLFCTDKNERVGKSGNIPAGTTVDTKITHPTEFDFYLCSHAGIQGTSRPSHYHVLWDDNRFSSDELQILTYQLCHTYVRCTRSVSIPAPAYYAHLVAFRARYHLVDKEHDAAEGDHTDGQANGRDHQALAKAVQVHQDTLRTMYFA
# AGO2 F182del, sequence (Q9UKV8 other isoform, or with tags, fused parts or gaps S387D;S824A;S828D;S831D;S834A;del182-182): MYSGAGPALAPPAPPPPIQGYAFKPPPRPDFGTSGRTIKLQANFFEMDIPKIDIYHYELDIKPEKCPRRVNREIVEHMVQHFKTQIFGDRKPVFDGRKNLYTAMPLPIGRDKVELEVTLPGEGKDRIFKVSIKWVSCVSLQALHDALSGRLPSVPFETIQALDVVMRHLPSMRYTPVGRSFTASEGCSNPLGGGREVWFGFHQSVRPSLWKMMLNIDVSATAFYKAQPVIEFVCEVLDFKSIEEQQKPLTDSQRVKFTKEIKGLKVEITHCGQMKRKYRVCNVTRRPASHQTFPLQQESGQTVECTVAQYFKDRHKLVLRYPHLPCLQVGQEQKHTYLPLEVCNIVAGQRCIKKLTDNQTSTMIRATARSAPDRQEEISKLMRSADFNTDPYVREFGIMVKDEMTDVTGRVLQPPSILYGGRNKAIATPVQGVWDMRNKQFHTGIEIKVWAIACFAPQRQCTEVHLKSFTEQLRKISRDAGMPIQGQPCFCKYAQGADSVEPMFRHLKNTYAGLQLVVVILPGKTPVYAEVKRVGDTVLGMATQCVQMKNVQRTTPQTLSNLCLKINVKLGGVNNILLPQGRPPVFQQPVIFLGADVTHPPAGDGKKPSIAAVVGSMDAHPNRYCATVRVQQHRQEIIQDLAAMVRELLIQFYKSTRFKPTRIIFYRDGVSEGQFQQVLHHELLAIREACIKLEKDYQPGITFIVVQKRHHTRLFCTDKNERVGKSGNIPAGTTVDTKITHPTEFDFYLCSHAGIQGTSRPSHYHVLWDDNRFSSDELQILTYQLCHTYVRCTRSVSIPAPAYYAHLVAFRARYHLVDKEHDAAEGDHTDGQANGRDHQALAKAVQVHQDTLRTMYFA
# AGO2 WT (phosphosite mutant background), sequence (Q9UKV8 whole entry S387D/S824A/S828D/S831D/S834A): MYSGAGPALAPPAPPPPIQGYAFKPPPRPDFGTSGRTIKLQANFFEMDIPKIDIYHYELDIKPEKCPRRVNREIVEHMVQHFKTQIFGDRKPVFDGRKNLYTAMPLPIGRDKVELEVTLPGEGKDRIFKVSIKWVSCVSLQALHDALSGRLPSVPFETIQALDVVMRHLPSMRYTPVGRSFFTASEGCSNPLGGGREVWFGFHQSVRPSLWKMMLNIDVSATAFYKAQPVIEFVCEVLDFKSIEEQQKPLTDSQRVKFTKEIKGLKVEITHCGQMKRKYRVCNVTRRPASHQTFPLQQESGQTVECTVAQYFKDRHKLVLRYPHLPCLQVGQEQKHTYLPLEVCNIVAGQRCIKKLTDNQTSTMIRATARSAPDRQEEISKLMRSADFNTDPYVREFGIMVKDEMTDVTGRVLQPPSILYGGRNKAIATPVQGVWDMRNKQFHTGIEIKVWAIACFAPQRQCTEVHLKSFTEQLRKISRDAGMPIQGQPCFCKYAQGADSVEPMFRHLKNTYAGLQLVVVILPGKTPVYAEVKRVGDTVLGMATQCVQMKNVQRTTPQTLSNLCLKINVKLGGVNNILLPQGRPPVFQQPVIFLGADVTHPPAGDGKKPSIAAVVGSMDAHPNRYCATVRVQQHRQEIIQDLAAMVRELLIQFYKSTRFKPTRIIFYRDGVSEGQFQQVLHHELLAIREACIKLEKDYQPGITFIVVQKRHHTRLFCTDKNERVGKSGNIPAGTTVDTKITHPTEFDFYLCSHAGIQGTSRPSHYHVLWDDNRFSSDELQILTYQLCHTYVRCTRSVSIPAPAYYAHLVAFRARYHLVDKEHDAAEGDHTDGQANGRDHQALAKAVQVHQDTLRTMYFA
# AGO2 T357M, sequence (Q9UKV8 whole entry T357M/S387D/S824A/S828D/S831D/S834A): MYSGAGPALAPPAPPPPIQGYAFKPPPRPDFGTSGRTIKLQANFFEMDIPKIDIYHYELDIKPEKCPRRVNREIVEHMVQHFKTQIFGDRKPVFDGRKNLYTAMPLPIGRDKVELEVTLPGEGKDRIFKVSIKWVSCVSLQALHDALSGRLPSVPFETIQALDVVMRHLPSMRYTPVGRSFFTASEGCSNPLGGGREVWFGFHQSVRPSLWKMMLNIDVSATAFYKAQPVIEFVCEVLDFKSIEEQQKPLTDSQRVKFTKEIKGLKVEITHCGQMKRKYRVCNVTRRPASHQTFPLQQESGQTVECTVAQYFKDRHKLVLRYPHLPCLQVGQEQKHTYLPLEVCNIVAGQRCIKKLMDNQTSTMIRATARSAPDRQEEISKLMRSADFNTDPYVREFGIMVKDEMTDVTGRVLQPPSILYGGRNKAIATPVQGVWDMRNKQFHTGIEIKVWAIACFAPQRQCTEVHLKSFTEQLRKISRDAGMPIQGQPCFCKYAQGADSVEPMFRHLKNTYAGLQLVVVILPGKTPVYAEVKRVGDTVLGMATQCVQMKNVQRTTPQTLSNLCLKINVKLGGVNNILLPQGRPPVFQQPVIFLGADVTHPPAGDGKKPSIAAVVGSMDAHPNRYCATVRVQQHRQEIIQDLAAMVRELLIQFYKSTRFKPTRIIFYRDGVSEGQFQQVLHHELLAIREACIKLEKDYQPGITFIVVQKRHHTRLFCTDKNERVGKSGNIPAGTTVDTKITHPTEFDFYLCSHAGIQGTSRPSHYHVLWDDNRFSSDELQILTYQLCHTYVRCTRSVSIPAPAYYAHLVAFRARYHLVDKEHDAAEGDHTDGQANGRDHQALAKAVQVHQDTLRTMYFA
Binder,binding signal [1],binding signal (AGO2 L192P),binding signal (AGO2 A367P),binding signal (AGO2 T357M),binding signal (AGO2 F182del)
"ATACTTTA (ssRNA, constant regions annealed to DNA blockers; guide miR-122 5' phosphate) RNA 1: GAGUUCUACAGUCCGACGAUCCCAACAUACUUUACACCUGGAAUUCUCGGGUGCCAA RNA 2: UGGAGUGUGACAAUGGUGUUUG DNA 1: GATCGTCGGACTGTAGAACTC DNA 2: TTGGCACCCGAGAATTCCA",0.121 fold enrichment over input,0.536 fold enrichment over input,0.174 fold enrichment over input,0.643 fold enrichment over input,
"ATGTTTCA (ssRNA, constant regions annealed to DNA blockers; guide miR-122 5' phosphate) RNA 1: GAGUUCUACAGUCCGACGAUCCCAACAUGUUUCACACCUGGAAUUCUCGGGUGCCAA RNA 2: UGGAGUGUGACAAUGGUGUUUG DNA 1: GATCGTCGGACTGTAGAACTC DNA 2: TTGGCACCCGAGAATTCCA",0.125 fold enrichment over input,0.54 fold enrichment over input,0.311 fold enrichment over input,0.58 fold enrichment over input,0.814 fold enrichment over input
"ACATCCTG (ssRNA, constant regions annealed to DNA blockers; guide miR-122 5' phosphate) RNA 1: GAGUUCUACAGUCCGACGAUCCCAACACAUCCUGCACCUGGAAUUCUCGGGUGCCAA RNA 2: UGGAGUGUGACAAUGGUGUUUG DNA 1: GATCGTCGGACTGTAGAACTC DNA 2: TTGGCACCCGAGAATTCCA",0.144 fold enrichment over input,0.376 fold enrichment over input,0.171 fold enrichment over input,0.475 fold enrichment over input,0.153 fold enrichment over input
"ATATTTCA (ssRNA, constant regions annealed to DNA blockers; guide miR-122 5' phosphate) RNA 1: GAGUUCUACAGUCCGACGAUCCCAACAUAUUUCACACCUGGAAUUCUCGGGUGCCAA RNA 2: UGGAGUGUGACAAUGGUGUUUG DNA 1: GATCGTCGGACTGTAGAACTC DNA 2: TTGGCACCCGAGAATTCCA",0.141 fold enrichment over input,0.626 fold enrichment over input,0.373 fold enrichment over input,0.697 fold enrichment over input,1.09 fold enrichment over input
"GCGTCTCA (ssRNA, constant regions annealed to DNA blockers; guide miR-122 5' phosphate) RNA 1: GAGUUCUACAGUCCGACGAUCCCAACGCGUCUCACACCUGGAAUUCUCGGGUGCCAA RNA 2: UGGAGUGUGACAAUGGUGUUUG DNA 1: GATCGTCGGACTGTAGAACTC DNA 2: TTGGCACCCGAGAATTCCA",0.14 fold enrichment over input,0.529 fold enrichment over input,0.271 fold enrichment over input,0.646 fold enrichment over input,0.747 fold enrichment over input
"ATGCTTCA (ssRNA, constant regions annealed to DNA blockers; guide miR-122 5' phosphate) RNA 1: GAGUUCUACAGUCCGACGAUCCCAACAUGCUUCACACCUGGAAUUCUCGGGUGCCAA RNA 2: UGGAGUGUGACAAUGGUGUUUG DNA 1: GATCGTCGGACTGTAGAACTC DNA 2: TTGGCACCCGAGAATTCCA",0.135 fold enrichment over input,0.573 fold enrichment over input,0.309 fold enrichment over input,0.582 fold enrichment over input,0.842 fold enrichment over input
"ACGCTCCG (ssRNA, constant regions annealed to DNA blockers; guide miR-122 5' phosphate) RNA 1: GAGUUCUACAGUCCGACGAUCCCAACACGCUCCGCACCUGGAAUUCUCGGGUGCCAA RNA 2: UGGAGUGUGACAAUGGUGUUUG DNA 1: GATCGTCGGACTGTAGAACTC DNA 2: TTGGCACCCGAGAATTCCA",3.15 fold enrichment over input,10.8 fold enrichment over input,14 fold enrichment over input,1.98 fold enrichment over input,15.2 fold enrichment over input
"GTATCCCA (ssRNA, constant regions annealed to DNA blockers; guide miR-122 5' phosphate) RNA 1: GAGUUCUACAGUCCGACGAUCCCAACGUAUCCCACACCUGGAAUUCUCGGGUGCCAA RNA 2: UGGAGUGUGACAAUGGUGUUUG DNA 1: GATCGTCGGACTGTAGAACTC DNA 2: TTGGCACCCGAGAATTCCA",0.162 fold enrichment over input,0.517 fold enrichment over input,0.408 fold enrichment over input,0.614 fold enrichment over input,0.832 fold enrichment over input
"GTATCTCA (ssRNA, constant regions annealed to DNA blockers; guide miR-122 5' phosphate) RNA 1: GAGUUCUACAGUCCGACGAUCCCAACGUAUCUCACACCUGGAAUUCUCGGGUGCCAA RNA 2: UGGAGUGUGACAAUGGUGUUUG DNA 1: GATCGTCGGACTGTAGAACTC DNA 2: TTGGCACCCGAGAATTCCA",0.141 fold enrichment over input,0.597 fold enrichment over input,0.455 fold enrichment over input,0.579 fold enrichment over input,1.35 fold enrichment over input
"GTGCTCCG (ssRNA, constant regions annealed to DNA blockers; guide miR-122 5' phosphate) RNA 1: GAGUUCUACAGUCCGACGAUCCCAACGUGCUCCGCACCUGGAAUUCUCGGGUGCCAA RNA 2: UGGAGUGUGACAAUGGUGUUUG DNA 1: GATCGTCGGACTGTAGAACTC DNA 2: TTGGCACCCGAGAATTCCA",0.149 fold enrichment over input,0.546 fold enrichment over input,0.535 fold enrichment over input,0.617 fold enrichment over input,0.426 fold enrichment over input
"ATGCCTCA (ssRNA, constant regions annealed to DNA blockers; guide miR-122 5' phosphate) RNA 1: GAGUUCUACAGUCCGACGAUCCCAACAUGCCUCACACCUGGAAUUCUCGGGUGCCAA RNA 2: UGGAGUGUGACAAUGGUGUUUG DNA 1: GATCGTCGGACTGTAGAACTC DNA 2: TTGGCACCCGAGAATTCCA",0.127 fold enrichment over input,0.547 fold enrichment over input,0.307 fold enrichment over input,0.637 fold enrichment over input,0.9 fold enrichment over input
"ATATTTTA (ssRNA, constant regions annealed to DNA blockers; guide miR-122 5' phosphate) RNA 1: GAGUUCUACAGUCCGACGAUCCCAACAUAUUUUACACCUGGAAUUCUCGGGUGCCAA RNA 2: UGGAGUGUGACAAUGGUGUUUG DNA 1: GATCGTCGGACTGTAGAACTC DNA 2: TTGGCACCCGAGAATTCCA",0.127 fold enrichment over input,0.509 fold enrichment over input,0.189 fold enrichment over input,0.697 fold enrichment over input,
"GTATTTCA (ssRNA, constant regions annealed to DNA blockers; guide miR-122 5' phosphate) RNA 1: GAGUUCUACAGUCCGACGAUCCCAACGUAUUUCACACCUGGAAUUCUCGGGUGCCAA RNA 2: UGGAGUGUGACAAUGGUGUUUG DNA 1: GATCGTCGGACTGTAGAACTC DNA 2: TTGGCACCCGAGAATTCCA",0.136 fold enrichment over input,0.545 fold enrichment over input,0.337 fold enrichment over input,0.647 fold enrichment over input,0.805 fold enrichment over input
"ATGTTCCA (ssRNA, constant regions annealed to DNA blockers; guide miR-122 5' phosphate) RNA 1: GAGUUCUACAGUCCGACGAUCCCAACAUGUUCCACACCUGGAAUUCUCGGGUGCCAA RNA 2: UGGAGUGUGACAAUGGUGUUUG DNA 1: GATCGTCGGACTGTAGAACTC DNA 2: TTGGCACCCGAGAATTCCA",0.148 fold enrichment over input,0.552 fold enrichment over input,0.299 fold enrichment over input,0.682 fold enrichment over input,0.701 fold enrichment over input
"GCACTCTG (ssRNA, constant regions annealed to DNA blockers; guide miR-122 5' phosphate) RNA 1: GAGUUCUACAGUCCGACGAUCCCAACGCACUCUGCACCUGGAAUUCUCGGGUGCCAA RNA 2: UGGAGUGUGACAAUGGUGUUUG DNA 1: GATCGTCGGACTGTAGAACTC DNA 2: TTGGCACCCGAGAATTCCA",0.143 fold enrichment over input,0.491 fold enrichment over input,0.33 fold enrichment over input,0.457 fold enrichment over input,0.887 fold enrichment over input
"ACATCCCG (ssRNA, constant regions annealed to DNA blockers; guide miR-122 5' phosphate) RNA 1: GAGUUCUACAGUCCGACGAUCCCAACACAUCCCGCACCUGGAAUUCUCGGGUGCCAA RNA 2: UGGAGUGUGACAAUGGUGUUUG DNA 1: GATCGTCGGACTGTAGAACTC DNA 2: TTGGCACCCGAGAATTCCA",0.128 fold enrichment over input,0.38 fold enrichment over input,0.158 fold enrichment over input,0.471 fold enrichment over input,0.144 fold enrichment over input
"ACGTTTCA (ssRNA, constant regions annealed to DNA blockers; guide miR-122 5' phosphate) RNA 1: GAGUUCUACAGUCCGACGAUCCCAACACGUUUCACACCUGGAAUUCUCGGGUGCCAA RNA 2: UGGAGUGUGACAAUGGUGUUUG DNA 1: GATCGTCGGACTGTAGAACTC DNA 2: TTGGCACCCGAGAATTCCA",0.146 fold enrichment over input,0.656 fold enrichment over input,0.363 fold enrichment over input,0.572 fold enrichment over input,1.44 fold enrichment over input
"GCACTTCA (ssRNA, constant regions annealed to DNA blockers; guide miR-122 5' phosphate) RNA 1: GAGUUCUACAGUCCGACGAUCCCAACGCACUUCACACCUGGAAUUCUCGGGUGCCAA RNA 2: UGGAGUGUGACAAUGGUGUUUG DNA 1: GATCGTCGGACTGTAGAACTC DNA 2: TTGGCACCCGAGAATTCCA",0.149 fold enrichment over input,0.575 fold enrichment over input,0.348 fold enrichment over input,0.655 fold enrichment over input,0.82 fold enrichment over input
"ACGCTCCA (ssRNA, constant regions annealed to DNA blockers; guide miR-122 5' phosphate) RNA 1: GAGUUCUACAGUCCGACGAUCCCAACACGCUCCACACCUGGAAUUCUCGGGUGCCAA RNA 2: UGGAGUGUGACAAUGGUGUUUG DNA 1: GATCGTCGGACTGTAGAACTC DNA 2: TTGGCACCCGAGAATTCCA",5.29 fold enrichment over input,12.3 fold enrichment over input,13.1 fold enrichment over input,2.94 fold enrichment over input,16.9 fold enrichment over input
